TDP1 cell noCPT: qHTS for Inhibitors of human tyrosyl-DNA phosphodiesterase 1 (TDP1): qHTS in cells in absence of CPT; Potency, µM (doses to about 46.2 µM), inactives show at the highest dose activity change, negative = growth inhibition, hits mostly inhibitors; AID 686978, 2013; DT40 Tdp1-/- hTDP1 cells, no CPT, ATP luminescence, 48 h; 420,000 tested, 15% active; note: potency is the fitted concentration of half-maximal effect; nearly all actives have a fitted effect of over 55% in size
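Compound effects on proliferation are scored in DT40 Tdp1-/-;hTDP1 cells in the absence of CPT. ATP levels (CellTiter-Glo luminescence) are recorded after a ≥48 hr, 37 °C incubation.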
HT1080 IDH1KD tx: HT-1080 IDH1 knockdown cell toxicity (counter line) | HT-1080 IDH1 knockdown viability, ATP luminescence, 48 h | Potency, µM (series often up to 46.1 µM), for inactives: at the top dose activity, negative = toxicity, actives largely listed as cytotoxic | 360,000 tested, 2% active | AID 686971;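 note: potency is the fitted concentration of half-maximal effect; 0% = DMSO wells and -100% = cell-free medium wells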
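Luminescent ATP read-out (CellTiter-Glo, 10 min at room temperature) after 48 h compound exposure at 37 °C gave viability of IDH1-knockdown HT-1080 cells. Activity was normalised to DMSO and cell-free wells, then fitted as concentration-response curves.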
DT40 TDP1 CPT: DT40-hTDP1 cell growth loss with CPT; 420,000 tested, 12% active; chicken DT40 Tdp1-/-;hTDP1 cells + 20 nM CPT, ATP luminescence, 48 h; Potency, µM (series often up to 46.2 µM), for the others: at the highest dose activity change, negative = growth inhibition, hits mostly inhibitors; note: potency is the fitted concentration of half-maximal effect; nearly all actives have a fitted effect of over 55% in size
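Chicken DT40 Tdp1-/- cells complemented with human TDP1, 400 cells/well, exposed to compounds plus 20 nM camptothecin for at least 48 h at 37 C; viability read as ATP content by CellTiter-Glo luminescence.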
ALOX12 inh: ALOX12 (human) lipoxygenase inhibition | Potency, µM (top dose mostly 108 µM), for the others: at the top dose activity change, negative = inhibition, usual class: inhibitors | purified 12hLO, xylenol orange hydroperoxide absorbance | P18054 | 580,000 tested, 1.1% active; note: potency is the fitted concentration of half-maximal effect
Target sequence (P18054 whole entry, looked up): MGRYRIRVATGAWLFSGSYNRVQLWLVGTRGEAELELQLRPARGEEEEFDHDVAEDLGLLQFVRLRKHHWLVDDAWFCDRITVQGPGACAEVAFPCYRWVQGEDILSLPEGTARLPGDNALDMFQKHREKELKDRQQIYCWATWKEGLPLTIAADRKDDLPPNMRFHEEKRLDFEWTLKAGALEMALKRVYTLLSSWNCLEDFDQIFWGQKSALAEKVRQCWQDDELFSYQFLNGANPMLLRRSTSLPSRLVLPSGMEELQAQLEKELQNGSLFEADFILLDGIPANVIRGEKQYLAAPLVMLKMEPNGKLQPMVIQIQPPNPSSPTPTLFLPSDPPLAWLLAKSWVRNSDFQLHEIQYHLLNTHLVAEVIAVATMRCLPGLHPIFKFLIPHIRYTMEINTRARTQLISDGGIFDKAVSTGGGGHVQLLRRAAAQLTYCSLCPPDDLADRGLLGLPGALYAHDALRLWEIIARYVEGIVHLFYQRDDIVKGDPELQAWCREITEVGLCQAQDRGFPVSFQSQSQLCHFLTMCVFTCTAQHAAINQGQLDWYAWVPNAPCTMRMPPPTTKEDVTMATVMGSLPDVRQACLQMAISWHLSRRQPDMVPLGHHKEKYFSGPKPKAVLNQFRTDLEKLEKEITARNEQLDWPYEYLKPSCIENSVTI
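Purified human 12hLO (150 nM final) in 25 mM Hepes, 0.01% Triton X-100, pH 7.0 was preincubated 15 min at room temperature with compound. Then 40 uM arachidonic acid was added, 30 min. Hydroperoxide was read by Fe-XO absorbance ratio 573/405 nm.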
HT1080NT lethal: kills 2HG-producing HT-1080-NT fibrosarcoma cells; 360,000 tested, 1.6% active; AID 686970; HT-1080-NT fibrosarcoma viability, CellTiter-Glo ATP luminescence, 48 h; Potency, µM (series often up to 46.1 µM), for inactives: at the top dose activity, negative = less viability, hits mostly cytotoxic;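 note: NT is the 2HG producing partner of a matched IDH1 knockdown line; potency is the fitted concentration of half-maximal effect; 0% = DMSO-treated cells and -100% = media-only wells without cells; nearly all actives have a fitted effect of over 55% in size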
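750 cells/well, RPMI + 5% FBS; 2 h settle, compound pin-transfer, 48 h at 37 degrees C. CellTiter-Glo 10 min RT, luminescence. Normalized to DMSO and media-only wells.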
IL1B secr inh: inhibitors of inflammasome signaling (IL-1 beta secretion); activity change, % at 57.5 µM; THP-1 LPS/ATP IL-1B secretion, AlphaLISA, 16 h; stronger effect = lower value; 360,000 tested, 4.7% active; AID 743279; in the data active = activity change below about -50%; inconclusive = mostly about -30% to -49%
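Secreted IL-1B measured by AlphaLISA bead assay after 16 h compound exposure of THP-1 cells; compounds (final up to 57.5 uM) added 1 h before LPS (250 ng/mL) and ATP (1.25 mM) stimulation; lower signal means less secretion.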
* marks the source's active call; other numbers are inactive results; i = inactive; ? = inconclusive; nt = not tested or not shown; [ ] = another dose, or the depositor's remark. Shown is part of a subset that was picked to be rich in hits. Unless noted, calls come from the whole dose curve; as a rule, active = well fitted curve in the direction sought with a large enough effect; inconclusive = small, poorly fitted or top-dose-only effect, or another doubt; inactive = no such curve, though single readings can be large; an effect the other way counts as inactive or inconclusive. Unless noted, % is set by controls: 0 for no effect and ±100 for the full control effect.

SMILES | TDP1 cell noCPT | HT1080 IDH1KD tx | DT40 TDP1 CPT | ALOX12 inh | HT1080NT lethal | IL1B secr inh
Cc1nn2c(=O)cc(COC(=O)c3cccc(NC(=O)c4cccs4)c3)nc2s1 | 12µM* | nt | 12µM* | -27% | nt | nt
CCC(NC(=O)C1CCN(C(=O)C2CCC2)CC1)c1nc(C)c(C)s1 (stereo not given) | nt | nt | nt | 31% | nt | nt
Cc1ccccc1NC(=O)c1c(NC(=O)Cc2ccccc2)sc2c1CCC2 | ? | nt | ? | -17% | nt | nt
COC(=O)C1=C(C)NC(C)=C(C(=O)OCC(C)C)C1c1ccccc1[N+](=O)[O-] (stereo not given) | 5.2µM* | 26µM* | 6.5µM* | ? | 16µM* | -65*
CC(C)CC(=O)Nc1ccc2nc(SCC(=O)N3CCCC3)sc2c1 | 23µM* | nt | 23µM* | 0% | nt | nt
c1ccc2c(c1)oc1c(NCC3CCCO3)ncnc12 (stereo not given) | 18µM* | -11% | ? | ? | -2% | 117
COc1ccc(-c2oc3ncnc(NCCCN4CCOCC4)c3c2-c2ccc(OC)cc2)cc1 | 18µM* | ? | ? | -33% | ? | ?
CCC(C)NC(=O)CCN(CCCOC)C(=O)c1cc(C)oc1C (stereo not given) | nt | nt | nt | 70% | nt | nt
CCc1ccccc1NC(=O)Cn1c(=O)n(-c2ccc(CC(=O)NC3CC3)cc2)c(=O)c2ccccc21 | nt | nt | nt | 2% | nt | nt
O=C(NC1CC1)c1ccc2nnc(-c3ccc(F)cc3)n2c1 | nt | nt | nt | 5%[12.5 µM] | nt | nt
COc1cc(CNc2ccc3[nH]c(=O)[nH]c3c2)cc(Br)c1OCc1ccc(F)cc1 | 15µM* | -20% | 7.3µM* | 0% | -7% | nt
C[S+](=O)([O-])N1Cc2ccccc2OC2(CCN(C(=O)CCc3ccc(O)cc3)CC2)C1 | nt | nt | nt | 5%[6.33 µM] | nt | nt
O=S(=O)(NCc1ccccc1)c1ccc(S(=O)(=O)N(Cc2ccccn2)C2CCCC2)cc1 | 18µM* | -3%[9.24 µM] | ? | -13% | ? | ?
COC(=O)c1ccc(N2CCOCC2)c(NC(=O)c2cc3ccccc3o2)c1 | -1% | 5% | 3% | 0% | 5% | 7
Cc1oc2cc(OCCN3CCN(CCO)CC3)ccc2c(=O)c1-c1ccc(Br)cc1 | nt | nt | nt | 35µM* | nt | nt
Cn1c(CNC(=O)c2ccc3c(c2)OCO3)nnc1SCC(=O)c1ccccc1 | nt | nt | nt | 9% | nt | nt
CCN1CCN(c2ccc(NC(=O)COc3ccc([N+](=O)[O-])cc3)cc2)CC1 | ? | 0% | ? | -16% | 8% | 0
CCOc1ccccc1C(=O)NN1C(=O)CCC1=O | 18µM* | 8% | ? | -5% | 0% | 54
CCOc1ccc(CCN2C(=O)C(=O)N([C@@H](Cc3ccc(O)cc3)CN3CCC[C@H]3CN3C(=O)C(=O)NC[C@@H]3Cc3ccc(O)cc3)C[C@@H]2Cc2ccc(O)cc2)cc1 | -6% | 26% | 4% | -24% | 23% | -1
COc1ccccc1NC(=O)COc1ccc(/C=N/n2cnnc2)cc1OC | -12% | -5% | 2% | 1% | 0% | -3
CCn1c(=O)n(CC)c2cc(N3CCCC3)c(NC(=O)c3ccccc3F)cc21 | 12µM* | 1% | 18µM* | 27% | -2% | ?
COc1cccc(-c2nc(-c3cc4ccccc4o3)cs2)c1OC | nt | nt | nt | -24% | nt | nt
O=C(c1ccco1)N1CCN(c2ncnc3scc(-c4ccc(F)cc4)c23)CC1 | ? | ? | ? | -5% | ? | 0
COCCNC(=O)[C@@H]1CCC[C@@H](NCc2cccc3c2OCO3)CN(C)C(=O)C1 | nt | nt | nt | -4%[176 µM] | nt | nt
[O-][n+]1ccccc1SCc1nc2ccccc2c2ccccc12 | nt | nt | nt | -25% | nt | nt
SMILES | TDP1 cell noCPT | HT1080 IDH1KD tx | DT40 TDP1 CPT | ALOX12 inh | HT1080NT lethal | IL1B secr inh
CCCCOc1cc(C[C@@H]2CNC(=O)N2)ccc1OC | 2% | nt | 0% | 0% | nt | nt
COc1ccc(C(=O)N/N=C/c2ccccn2)cc1OC | ? | -29% | ? | 0% | -15% | -5
Cc1cc(C)n(-c2ccc(NC(=O)C3CCCCN3C(=O)c3cc(C)oc3C)cc2)n1 (stereo not given) | ? | 0% | 15µM* | -13% | -8% | -7
COc1ccc(CCn2c(=S)[nH]c3cc(C(=O)NCc4ccco4)ccc3c2=O)cc1OC | 16µM* | -29% | 21µM* | nt | ? | 15
OC(CN(CC1CCOC1)C1CC1)c1ccc(C(F)(F)F)cc1 (stereo not given) | nt | nt | nt | -17% | nt | nt
CN(C)C[C@@H]1CN(S(C)(=O)=O)C[C@H]1NC(=O)c1cnco1 | nt | nt | nt | 25% | nt | nt
O=C(O)c1ccc(N2CC3CC(C2)c2cccc(=O)n2C3)c(NC(=S)Nc2ccc(Br)cc2)c1 (stereo not given) | ? | -15% | ? | 40µM* | -11% | -1
Cc1cc(SCC(=O)NN2C(=O)NC3(CCCCC3)C2=O)nc2ccccc12 | nt | nt | nt | -16% | nt | nt
Cc1cc(C(=O)N2CCC2(C)C(=O)NCC(C)(C)C)nn1C (stereo not given) | -1% | 28% | 11% | 7% | 6% | 17
C=C(C)c1cccc(C(C)(C)NC(=O)N(C)CCC#N)c1 | nt | nt | nt | -19% | nt | nt
CC(C)(C)C1CCc2c(sc(N)c2C(N)=O)C1 (stereo not given) | 18µM* | 1% | 23µM* | nt | ? | -64*
CN1OC[C@@H]2CN(C(=O)CCc3ccccc3)[C@H](c3cccc(-c4ccccc4)c3)C[C@@H]21 | ? | -3% | 26µM* | ? | -4% | 0
CN(C)Cc1cc(CC2(NCc3cc4ccccc4o3)COC2)no1 | nt | nt | nt | 28%[176 µM] | nt | nt
CC(C)Cn1c(N)c(C(=O)CSc2ccc3c(c2)OCCO3)c(=O)n(C)c1=O | 3.7µM* | ? | 4.1µM* | -6% | -15% | -8
O=C(CBr)N1CCc2ccccc2C(c2ccccc2)C1 (stereo not given) | 2.6µM* | 21µM* | 2.6µM* | 0% | 26µM* | 15
COC(=O)C(C(=O)OC)C1C=CCN(C(C)=O)C1 (stereo not given) | -1% | 5% | 9% | -10% | 4% | 42
Cn1c(=O)c2c(nc(N3CCOCC3)n2Cc2c(F)cccc2Cl)n(C)c1=O | 23µM* | 14% | 21µM* | 0% | 6% | 6
Cc1cc(-n2c(SCC(=O)NCCC3=CCCCC3)nc3n[nH]c(C)c3c2=N)ccc1Cl | 8.2µM* | ? | 16µM* | -2% | 18µM* | 14
Cc1ccc(Cn2c(C)c(CNC(C)c3ccccc3)c(C(=O)O)c2C)cc1 (stereo not given) | 26µM* | nt | ? | -17% | nt | nt

Bioassay records (PubChem)
